Experimental data from PubChem BioAssay (NCATS).
Records with an inconclusive call do not appear. Calls of active or inactive are those of the source. Unless noted, calls come from the whole dose curve; as a rule, active = well fitted curve in the direction sought with a large enough effect; inconclusive = small, poorly fitted or top-dose-only effect, or another doubt; inactive = no such curve, though single readings can be large; an effect the other way counts as inactive or inconclusive.

Experiments:
[1] = AP1 Signaling Pathway (AID 357; active = well fitted curve in either direction with a large enough effect, not every such curve was filed as active;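 note: ME-180 reporter cells stimulated with EGF at its EC50 level; % is set by controls: 0 for no effect and ±100 for the full control effect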); conditions: ME-180 AP-1-bla reporter, EGF-induced, beta-lactamase ratio, 5 h; at 38 µM (top of the series)
Procedure, shortened: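 Beta-lactamase reporter under AP-1 response element, ME-180 background. Stimulus: EC50 EGF. Compound exposure 5 h, 37 °C. Detection: CCF4, 2.5 h RT, 460/530 nm. Values: AC50 from titration.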

[2] = NFAT Signaling Pathway (AID 444; active = well fitted curve in either direction with a large enough effect, not every such curve was filed as active;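 note: carbachol stimulus at about its EC50 of 1 µM final; % is set by controls: 0 for no effect and ±100 for the full control effect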); conditions: Jurkat NFAT-bla M1, carbachol, beta-lactamase ratio, 5 h; at 38 µM (top of the series)
Procedure, shortened: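 Read-out: CCF4 FRET ratio (460 nm/530 nm) after 1 h RT dye loading, used for %activity and AC50 from titration series. Cells: Jurkat NFAT-β-lactamase/M1 line, treated with compound plus 1 uM carbachol for 5 h, 37 °C.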

[3] = Stat Signaling Pathway (AID 446; active = well fitted curve in either direction with a large enough effect, not every such curve was filed as active;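 note: ME-180 cervical cancer cells given 40 pM IL-6 alongside compound; SIE-controlled beta-lactamase reporter measured as 460/530 nm FRET emission ratio; % is set by controls: 0 for no effect and ±100 for the full control effect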); conditions: ME-180 SIE beta-lactamase reporter, IL-6 stimulated, 5 h; at 38 µM (top of the series)
Procedure, shortened: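 Screening format detects activators and inhibitors alike: ME-180 SIE-bla cells stimulated at 40 pM IL-6 for 5 hrs with compound, then dual-emission beta-lactamase read at 405 nm excitation.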

[4] = molecular target: Glucocorticoid receptor (Homo sapiens) (UniProt P04150); assay: GR-GFP Redistribution (AID 450;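 active = compounds whose dose series gives a full or clear partial fitted curve of increased nuclear translocation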; note: potency is the fitted concentration of half-maximal effect); conditions: U2OS GR-GFP nuclear translocation, laser cytometry, 2 h
[5] = molecular target: Glucocorticoid receptor (Homo sapiens) (UniProt P04150); assay: GR-EFC Redistribution (AID 451; calls by dose curve; note: potency is the fitted concentration of half-maximal effect); conditions: CHO-K1 GR-EFC translocation, beta-gal luminescence, 2 h
Procedure, shortened: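 Translocation of GR-ED fusion to nuclear EA restores b-gal, read by luminescence after 1 h room-temperature detection. Engineered CHO-K1 biosensor cells, 1,000/well, exposed 2 h at 37 C to titrations up to 46 uM final.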

[6] = molecular target: Mitogen-activated protein kinase 10 (Mus musculus) (UniProt Q61831); assay: JNK3 AlphaScreen Assay (AID 530; active = well fitted curve in either direction with a large enough effect, not every such curve was filed as active;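 note: kinase came from lysate of stimulated human HepG2 cells; signal reports phosphorylation of biotinylated GST-cJun 1-79 at Ser73 with 10 µM ATP; % is set by controls: 0 for no effect and ±100 for the full control effect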)
Procedure, shortened: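 Compound titrations were preincubated 15 minutes at room temperature with substrate, antibody and pre-activated JNK3-containing HepG2 lysate. Reactions were started with 10 uM ATP and stopped with EDTA-containing bead buffer for AlphaScreen detection.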

[7] = molecular target: 3',5'-cyclic-AMP phosphodiesterase 4B (Homo sapiens) (UniProt Q07343); assay: qHTS Assay for Inhibitors of PDE-IV (AID 607; active = well fitted activation curve with a large enough effect in the main read-out, with a control signal flat, not every such curve was filed as active; note: % of control where 0% means no effect)
Procedure, shortened: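 The readout is membrane depolarisation from a cAMP-sensing CNG channel, detected with a potential dye at ex 535/em 590. Cells were HEK293-derived (endogenous PDE-IV) at 1000 cells/well, titrated up to 22.9 uM final.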

[8] = molecular target: Guanine nucleotide-binding protein G(i) subunit alpha-1 (Homo sapiens) (UniProt P63096); assay: qHTS Assay for Inhibitors of RGS12 GoLoco Motif Activity (Green Fluorophore) (AID 879);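 note: 0% = labeled peptide with Gαi1 and full inhibition = labeled peptide alone without protein; negative values mean loss of peptide binding seen as reduced polarization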
Procedure, shortened: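 Fluorescence polarization assay: 50 nM Gαi1 with 10 nM FITC-labeled RGS12 GoLoco peptide in 10 mM Tris pH 7.5, 150 mM NaCl, 0.1 mM GDP, 0.05% NP40, 10 min at room temperature with compound.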

[9] = qHTS Assay for Identification of Small Molecule Agonists for Thrombopoietin (TPO) Signaling Pathway (AID 917); note: % is set by controls: 0 for no effect and ±100 for the full control effect
Procedure, shortened: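 Reporter: GpIIb promoter–luciferase in murine Ba/F3 expressing human TPO receptor. Pre-starved of IL-3 overnight; compounds with 26 pM TPO, 24 hrs, 37 C/5% CO2; luminescence read.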

[10] = molecular target: Muscarinic acetylcholine receptor M1 (Rattus norvegicus) (UniProt P08482); assay: qHTS Assay for Antagonists of Acetylcholine Muscarinic M1 Receptor: Measurement of IP-One Response (AID 944); note: nearly all actives have a fitted effect of over 75% in size
Procedure, shortened: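 M1-CHO (rat), 2000 cells/well, overnight recovery; cpd 10 min; carbachol EC80 (200 nM), 30 min, HEPES buffer + 50 mM LiCl pH 7.4; IP-One HTRF, Ex 337, Em 620/665 nm.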

[11] = molecular target: Pyruvate kinase (Leishmania mexicana) (UniProt Q27686); assay: qHTS Validation Assay for Inhibitors of Leishmania Mexicana Pyruvate Kinase (AID 945);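 note: 0% = DMSO only neutral control wells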
Procedure, shortened: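 LmPYK E451W 0.2 nM; 0.5 mM PEP, 0.1 mM ADP, 7 mM MgCl2, 50 mM KCl, imidazole pH 7.2, 0.01% Tween 20, 0.05% BSA; 1 h RT; PKLight luminescence; DMSO-normalized.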

[12] = molecular target: Alpha-galactosidase A (Homo sapiens) (UniProt P06280); assay: Counterscreen for Glucocerebrosidase Inhibitors: qHTS Assay for Human alpha-Galactosidase at pH 4.5 (AID 992); note: 0% is about no effect
Procedure, shortened: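 Concentration-response curves (0.7 nM to 77 uM final) were modeled with the Hill equation to give AC50. Reactions: 2 nM enzyme, 80 uM fluorogenic alpha-galactoside, pH 4.5 citric acid buffer, 20 min, room temperature.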

[13] = molecular target: alpha-glucosidase (Oryza sativa, rice) (UniProt Q653V4); assay: Counterscreen for Glucocerebrosidase Inhibitors: qHTS Assay for Rice alpha-Glucosidase at pH 5.0 (AID 997);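 note: 0% = full activity with enzyme and -100% = basal without enzyme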
Procedure, shortened: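 Rice alpha-glucosidase (4 nM final) with 400 uM 4-methylumbelliferyl-alpha-D-glucopyranoside in citrate buffer pH 5.0, 20 min at room temperature, stopped at pH 10; fluorescence 365/440 nm, compounds 0.7 nM–77 uM, AC50 from Hill fits.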

[14] = Validation of Assay for Modulators of Lamin A Splicing (AID 1459; active = well fitted curve in the direction sought with a large enough effect in the signal ratio; the % refers to the signal ratio;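 note: cells exposed to compound for two days before reading; 0% is about no effect; ratio rise marks activators and ratio drop marks inhibitors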)
Procedure, shortened: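 Splicing correction read as GFP (500-530 nm) over DsRed2 (575-640 nm) object intensity after 48 h compound exposure of reporter HeLa S3 clones (600 cells/well, 2% FBS medium); ancitabine and cycloheximide titrations, 0.5% DMSO as vehicle.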

[15] = molecular target: DNA repair nuclease/redox regulator APEX1 (Homo sapiens) (UniProt P27695); assay: qHTS Validation Assay for Inhibitors of the Human Apurinic/apyrimidinic Endonuclease 1 (APE1) (AID 1705)
Procedure, shortened: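 Activity read as rising fluorescence (598 nm emission, 525 nm excitation) from incision of a TAMRA/BHQ-2 duplex carrying a THF abasic site (50 nM). Compound and enzyme sat 15 min at RT before substrate start; signal change between first and third 60-s reads.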

[16] = Counterscreen for APE1 Inhibitors: Fluorescent Dye Displacement Validation Assay (AID 1707);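 note: plate controls were ThO with dsDNA and no compound for no effect and ThO without dsDNA for full effect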
Procedure, shortened: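 Assay buffer: Tris-HCl pH7.5 with 50mM NaCl, 2 mM MgCl2, 0.01% Tween-20. Dye 250 nM, duplex 50 nM final. Readout: decrease in ThO endpoint fluorescence, 480 nm excitation, 540 nm emission.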

[17] = molecular target: Endonuclease 4 (Escherichia coli (strain K12)) (UniProt P0A6C1); assay: Counterscreen for APE1 Inhibitors: qHTS Validation Assay for Inhibitors of Endonuclease IV (AID 1708); note: % is set by controls: 0 for no effect and ±100 for the full control effect
Procedure, shortened: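 qHTS concentration-response format; LOPAC1280 tested under APE1-screen conditions. 2 nM enzyme, 15 min compound preincubation at RT, then 50 nM TAMRA/BHQ-2 abasic substrate; kinetic fluorescence read, three reads at 60 s intervals.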

[18] = qHTS for differential inhibitors of proliferation of Plasmodium falciparum line 7G8 (AID 1815);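 note: parasite growth measured after three days of incubation; plate controls were vehicle wells for no effect and reference inhibitor wells for full effect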
[19] = qHTS for differential inhibitors of proliferation of Plasmodium falciparum line GB4 (AID 1816); conditions: Potency: Plasmodium falciparum GB4 proliferation inhibition;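 note: parasite growth measured after 72 h incubation; 0% = vehicle DMSO and -100% = reference inhibitor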

Sequence of Glucocorticoid receptor (Homo sapiens) (P04150 whole entry, looked up, the tested form may be a part): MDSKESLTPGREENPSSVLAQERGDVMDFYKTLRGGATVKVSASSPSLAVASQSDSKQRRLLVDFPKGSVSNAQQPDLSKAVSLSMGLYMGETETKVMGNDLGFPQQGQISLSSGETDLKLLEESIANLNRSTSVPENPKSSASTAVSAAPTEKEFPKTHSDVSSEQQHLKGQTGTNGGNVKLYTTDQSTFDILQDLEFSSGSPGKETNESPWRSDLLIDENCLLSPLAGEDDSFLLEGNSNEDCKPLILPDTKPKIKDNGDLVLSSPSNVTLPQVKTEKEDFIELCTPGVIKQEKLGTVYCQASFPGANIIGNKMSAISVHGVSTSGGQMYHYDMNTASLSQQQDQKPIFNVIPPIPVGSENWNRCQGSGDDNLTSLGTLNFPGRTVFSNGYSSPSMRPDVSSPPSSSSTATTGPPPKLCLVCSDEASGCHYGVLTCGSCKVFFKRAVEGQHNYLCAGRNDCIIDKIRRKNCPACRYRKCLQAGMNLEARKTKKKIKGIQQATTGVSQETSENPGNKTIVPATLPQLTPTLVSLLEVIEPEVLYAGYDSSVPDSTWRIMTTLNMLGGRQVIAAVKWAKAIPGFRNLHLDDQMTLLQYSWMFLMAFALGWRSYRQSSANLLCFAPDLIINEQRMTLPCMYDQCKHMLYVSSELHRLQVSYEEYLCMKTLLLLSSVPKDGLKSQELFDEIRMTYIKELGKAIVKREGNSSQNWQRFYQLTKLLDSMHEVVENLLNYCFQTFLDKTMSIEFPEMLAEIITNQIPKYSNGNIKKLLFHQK
Sequence of 3',5'-cyclic-AMP phosphodiesterase 4B (Homo sapiens) (Q07343 whole entry, looked up): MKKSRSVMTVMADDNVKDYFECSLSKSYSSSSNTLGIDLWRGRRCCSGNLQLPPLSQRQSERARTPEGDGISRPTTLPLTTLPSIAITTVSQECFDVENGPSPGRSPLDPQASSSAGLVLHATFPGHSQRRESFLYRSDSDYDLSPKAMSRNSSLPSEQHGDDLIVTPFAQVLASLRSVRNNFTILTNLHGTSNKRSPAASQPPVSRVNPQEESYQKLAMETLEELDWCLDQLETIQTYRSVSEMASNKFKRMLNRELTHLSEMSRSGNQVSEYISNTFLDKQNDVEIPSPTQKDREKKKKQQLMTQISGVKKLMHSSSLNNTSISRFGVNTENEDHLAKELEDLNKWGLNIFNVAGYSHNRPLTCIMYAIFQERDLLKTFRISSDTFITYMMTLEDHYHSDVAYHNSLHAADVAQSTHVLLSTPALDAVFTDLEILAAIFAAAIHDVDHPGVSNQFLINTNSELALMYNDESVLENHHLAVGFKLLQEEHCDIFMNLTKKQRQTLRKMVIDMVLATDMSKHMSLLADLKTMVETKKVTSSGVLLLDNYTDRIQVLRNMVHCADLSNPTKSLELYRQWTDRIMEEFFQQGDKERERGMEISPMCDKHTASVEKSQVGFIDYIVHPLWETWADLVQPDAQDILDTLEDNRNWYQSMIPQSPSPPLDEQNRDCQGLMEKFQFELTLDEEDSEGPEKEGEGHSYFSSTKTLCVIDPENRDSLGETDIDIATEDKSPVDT
Sequence of Pyruvate kinase (Leishmania mexicana) (Q27686 2-499 E452W): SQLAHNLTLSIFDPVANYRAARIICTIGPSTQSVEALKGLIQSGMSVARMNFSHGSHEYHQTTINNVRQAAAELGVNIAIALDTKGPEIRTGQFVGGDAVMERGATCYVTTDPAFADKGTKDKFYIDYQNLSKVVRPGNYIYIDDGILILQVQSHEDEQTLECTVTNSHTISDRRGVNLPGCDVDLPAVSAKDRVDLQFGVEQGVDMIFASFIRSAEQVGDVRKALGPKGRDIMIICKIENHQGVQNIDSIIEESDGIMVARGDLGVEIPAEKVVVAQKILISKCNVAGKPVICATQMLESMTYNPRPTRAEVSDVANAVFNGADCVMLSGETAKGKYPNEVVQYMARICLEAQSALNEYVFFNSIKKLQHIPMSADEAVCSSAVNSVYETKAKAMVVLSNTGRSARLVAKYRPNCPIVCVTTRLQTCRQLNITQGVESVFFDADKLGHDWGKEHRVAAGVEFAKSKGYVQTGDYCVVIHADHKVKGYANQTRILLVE
Sequence of Alpha-galactosidase A (Homo sapiens) (P06280 whole entry, looked up): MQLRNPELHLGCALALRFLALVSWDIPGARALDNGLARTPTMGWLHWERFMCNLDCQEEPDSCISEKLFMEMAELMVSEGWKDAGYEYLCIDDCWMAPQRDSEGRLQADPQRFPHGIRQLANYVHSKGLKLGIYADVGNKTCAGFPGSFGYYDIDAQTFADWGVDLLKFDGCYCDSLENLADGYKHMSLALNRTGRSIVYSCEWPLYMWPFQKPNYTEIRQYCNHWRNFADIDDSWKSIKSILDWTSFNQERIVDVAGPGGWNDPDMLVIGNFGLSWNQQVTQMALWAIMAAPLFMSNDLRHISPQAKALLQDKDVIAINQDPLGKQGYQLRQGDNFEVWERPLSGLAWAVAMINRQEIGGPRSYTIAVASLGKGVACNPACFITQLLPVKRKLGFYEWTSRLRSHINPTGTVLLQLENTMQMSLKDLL
Sequence of Muscarinic acetylcholine receptor M1 (Rattus norvegicus) (P08482 whole entry, looked up): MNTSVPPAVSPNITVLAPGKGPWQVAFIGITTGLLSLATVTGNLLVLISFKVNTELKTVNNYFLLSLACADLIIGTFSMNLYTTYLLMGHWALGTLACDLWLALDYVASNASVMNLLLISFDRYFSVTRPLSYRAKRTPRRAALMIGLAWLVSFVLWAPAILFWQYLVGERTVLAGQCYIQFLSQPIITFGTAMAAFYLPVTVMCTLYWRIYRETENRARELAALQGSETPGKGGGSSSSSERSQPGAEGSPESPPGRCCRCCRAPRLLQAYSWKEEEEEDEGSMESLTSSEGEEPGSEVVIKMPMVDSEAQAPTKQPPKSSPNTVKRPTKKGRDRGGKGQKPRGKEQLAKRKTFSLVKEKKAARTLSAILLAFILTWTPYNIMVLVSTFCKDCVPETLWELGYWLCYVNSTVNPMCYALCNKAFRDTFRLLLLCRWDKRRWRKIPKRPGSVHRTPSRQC
Sequence of DNA repair nuclease/redox regulator APEX1 (Homo sapiens) (P27695 whole entry, looked up): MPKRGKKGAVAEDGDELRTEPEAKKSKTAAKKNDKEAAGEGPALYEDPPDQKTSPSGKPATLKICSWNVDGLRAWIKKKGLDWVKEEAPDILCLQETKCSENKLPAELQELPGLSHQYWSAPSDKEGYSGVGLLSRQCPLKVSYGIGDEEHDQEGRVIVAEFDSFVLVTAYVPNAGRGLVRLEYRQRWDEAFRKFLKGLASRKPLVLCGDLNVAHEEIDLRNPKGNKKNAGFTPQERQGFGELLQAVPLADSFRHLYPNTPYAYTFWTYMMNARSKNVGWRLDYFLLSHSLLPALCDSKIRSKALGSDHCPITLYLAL
Sequence of Guanine nucleotide-binding protein G(i) subunit alpha-1 (Homo sapiens) (P63096 whole entry, looked up): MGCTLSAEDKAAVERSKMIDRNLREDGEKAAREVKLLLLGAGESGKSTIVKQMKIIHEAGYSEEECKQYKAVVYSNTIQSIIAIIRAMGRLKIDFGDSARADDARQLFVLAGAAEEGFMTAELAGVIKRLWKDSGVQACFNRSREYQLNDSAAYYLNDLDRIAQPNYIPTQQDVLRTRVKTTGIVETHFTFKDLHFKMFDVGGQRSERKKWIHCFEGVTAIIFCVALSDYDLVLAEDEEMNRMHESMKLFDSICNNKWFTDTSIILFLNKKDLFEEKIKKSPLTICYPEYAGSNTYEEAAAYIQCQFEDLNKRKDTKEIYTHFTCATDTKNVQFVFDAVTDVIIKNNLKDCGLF

CN(C)CCCCSC(=N)N
inactive: activity change, negative = inhibition [1] 1.82% | activity change, negative = inhibition [2] 1.09% | activity, negative = inhibition [3] -29.5% | Potency [4] > 46 µM | Potency [5] > 46 µM | Potency [6] | Potency [7] | outcome [8] | Potency [9] | Potency [10] | Potency [11] | outcome [12] | outcome [13] | outcome [14] | Potency [15] | Potency [16] | Potency [17] | Potency [18] | Potency [19]
